Test results taken from PubChem BioAssay (NCI).
This is part of a sample that, as a whole, favours compounds with a hit. Of some 83,000 tested, about 20% had one in any assay.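 Cells were grown in 96-well plates and exposed to the test compound at a single concentration for 48 hours; results are reported as percent growth, with values below 10 considered active.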 Active and inactive are the calls of the source.

Test system: HL-60(TB) leukemia
Assay: NCI-60 one-dose screen, 48 h (100 = growth as untreated, 0 = no growth, -100 = all killed)
Conditions: 10 µM unless noted

SMILES | growth
C=C1CCC2C3(C)COC(c4ccccc4)OC3CCC2(C)C1CC(Sc1ccccc1)C1=CCOC1=O (configuration not stated) | -33% (active)
Cn1cc(NC(=O)c2cc(NC(=O)c3ccc(C#Cc4ccccc4)cc3)cn2C)cc1C(=O)NCCCN1CCOCC1 | -67% (active)
COc1ccc(C(=O)/C=C/c2ccc(Cl)c(C(F)(F)F)c2)cc1S(N)(=O)=O | 6.1% (active)
COc1ccc2[nH]cc(/C=N/Nc3cccc(Cl)n3)c2c1 | 23.7% (inactive)
COc1ccc(C2=Nc3c(N)nc(N)nc3NC(c3ccc(Oc4nc(Nc5ccc(F)cc5)nc(N(C)C)n4)c(OC)c3)C2)cc1 (configuration not stated) | 32.6% (inactive)
Cc1ccc(-n2c(-c3cc4ccccc4nc3Cl)noc2=O)cc1 | 85.1% (inactive)
CC1(C)CC(=O)C2=C(C1)N(Cc1ccc(C(=O)O)cc1)C1=C(C(=O)CC(C)(C)C1)C2c1ccc(Cl)cc1 | 107% (inactive)
COc1cc2oc(-c3cccc(C(=O)Nc4ccc(Cl)cc4)c3)cc(=O)c2c(OCCNC(=O)[C@H](CO)NC(=O)OC(C)(C)C)c1OC | -32.5% (active)
Cc1ccc([N+](=O)[O-])c(C(=O)Nc2ccc(-c3ccc4c(c3)NC(=O)/C4=C\c3ccc[nH]3)cc2)c1 | 49.5% (inactive)
CN1C(=O)/C(=C/c2ccc3ncsc3c2)NC1=NC12CC3CC(CC(O)(C3)C1)C2 | -16.6% (active)
Cc1noc2c(Cc3ccccc3)nn(CC(=O)N/N=C/c3ccc(Br)cc3)c(=O)c12 | 100% (inactive)
OCNc1ccc(-n2cnc3cc(-c4ccc(O)cc4)ccc32)cc1C(F)(F)F | -2.45% (active)
